WRN helicase inh: WRN helicase (human) inhibition. Q14191. WRN helicase unwinding, fluorescent forked duplex, kinetic. Potency, µM (doses to about 114 µM), without a hit: at the top dose activity change, negative = inhibition, usual class: inhibitors. 360,000 tested, 0.46% active. AID 651768; note: potency is the fitted concentration of half-maximal effect; % is set by controls: 0 for no effect and ±100 for the full control effect; nearly all actives have a fitted effect of over 55% in size
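Kinetic fluorescence helicase assay: unwinding of a quenched forked DNA duplex (100 nM final) with 2 mM ATP final raises red fluorescence (525/598 nm). Compounds sat 15 min at room temperature with 20 nM WRN beforehand.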
PI5P4Ka inh: PI5P4K alpha (human) kinase inhibition; P48426; PI5P4Kalpha enzyme, ADP-Glo luminescence, 60 min; active compounds read low; max response, %; 330,000 tested, 1.2% active; AID 652105; active = max response of -50% or lower; inconclusive = between -30% and -50%; inactive = -30% or higher; note: value at the top dose of about 77 µM; % is set by controls: 0 for no effect and ±100 for the full control effect
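Single end-point luminescence (ADP-Glo) quantified ADP from PI5P4Kalpha turnover; ATP 5 microM final, 1 h at RT, 0.1% CHAPS and 0.28 mM EGTA in HEPES pH 7.4.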
Tb PGK inh: inhibitors of T. brucei phosphoglycerate kinase. P07378. PGK/GAPDH coupled, Kinase-Glo luminescence, 60 min. Potency, µM (top dose mostly 57.5 µM), inactives show at the top dose activity change, negative = inhibition, usual class: inhibitors. 380,000 tested, 0.043% active. AID 602233; note: potency is the fitted concentration of half-maximal effect; % is set by controls: 0 for no effect and ±100 for the full control effect; nearly all actives have a fitted effect of over 60% in size
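Luminescent ATP detection (Kinase-Glo Plus) follows a 60-minute room-temperature incubation, with wells lacking PGK as controls. Buffer: 100 mM TEA (pH 7.6), 5 mM MgCl2, 0.01% Tween-20. Coupling enzyme GAPDH (100 nM final) supplies unstable 1,3-BPG in-well.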
Tb PFK inh-1: T. brucei PFK enzyme inhibition | 330,000 tested, 0.17% active | T. brucei PFK, ADP-Glo luminescence | AID 485367 | Potency, µM (doses to about 57.5 µM), without a hit: at the highest dose activity, negative = inhibition, usual class: inhibitors | O15648;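 note: potency is the fitted concentration of half-maximal effect; 0% = uninhibited 1x PFK enzyme wells and -100% = no-enzyme wells; nearly all actives have a fitted effect of over 60% in size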
Target sequence (O15648 whole entry, looked up): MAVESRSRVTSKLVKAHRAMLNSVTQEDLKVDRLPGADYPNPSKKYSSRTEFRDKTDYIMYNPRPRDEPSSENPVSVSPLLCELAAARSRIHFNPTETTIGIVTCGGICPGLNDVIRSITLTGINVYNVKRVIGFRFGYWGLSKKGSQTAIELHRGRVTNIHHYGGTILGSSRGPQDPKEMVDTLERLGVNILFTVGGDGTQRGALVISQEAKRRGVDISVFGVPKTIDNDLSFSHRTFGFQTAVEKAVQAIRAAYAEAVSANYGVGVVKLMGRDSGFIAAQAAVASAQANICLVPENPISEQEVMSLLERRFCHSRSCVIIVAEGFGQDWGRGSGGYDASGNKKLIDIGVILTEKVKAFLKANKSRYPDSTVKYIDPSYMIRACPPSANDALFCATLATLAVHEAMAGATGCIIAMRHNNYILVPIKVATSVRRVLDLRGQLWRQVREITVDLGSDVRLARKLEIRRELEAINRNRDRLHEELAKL
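In TEA buffer at pH 8.0 with 5 mM MgCl2, enzyme (1.25 nM) converted F6P (0.5 mM) and ATP (0.1 mM) for 45 min at room temperature. ADP product was read by luciferase luminescence.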
TDP1 inh: inhibitors of human tyrosyl-DNA phosphodiesterase TDP1. Q9NUW8. recombinant TDP1, AlphaScreen DNA substrate cleavage. Potency, µM (titrated, usually from 130 µM), inactives show at the highest dose activity change, negative = inhibition, usual class: inhibitors. 350,000 tested, 0.28% active. AID 485290; note: potency is the fitted concentration of half-maximal effect; % is set by controls: 0 for no effect and ±100 for the full control effect; nearly all actives have a fitted effect of over 40% in size
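Recombinant human Tdp1 (E. coli-expressed, 1 nM final) preincubated with compounds 15 min at room temperature, then 5'-biotin/3'-phosphotyrosine-FITC DNA substrate (15 nM final) added for 5 min. AlphaScreen beads (10 ug/ml final) added 10 min; cleavage lowers signal.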
FEN1 inhibitor: human FEN1 inhibition. AID 588795. Recombinant FEN1 flap cleavage, fluorescence, 15 min. Potency, µM (highest dose often 114 µM), for the others: at the top dose activity change, negative = inhibition, most hits filed as inhibitors. P39748. 390,000 tested, 0.35% active; note: potency is the fitted concentration of half-maximal effect; % is set by controls: 0 for no effect and ±100 for the full control effect; nearly all actives have a fitted effect of over 65% in size
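Recombinant FEN1 (10 nM) was preincubated with pin-transferred compounds for 15 min at room temperature, then flap DNA substrate (50 nM final) was added. Plates were read at 0 and 15 min, and normalized concentration–response data were fitted to a four-parameter Hill equation.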
Tb PFK KinaseGlo: orthogonal confirmation of T. brucei phosphofructokinase inhibitors. shares compounds with Tb PFK inh-1. Tb PFK enzyme, ATP depletion, Kinase-Glo Plus luminescence. Potency, µM (titrated, usually from 57.5 µM), for the others: at the top dose inhibition. 1,100 tested, 47% active. AID 504636; calls by dose curve; note: potency is the fitted concentration of half-maximal effect; nearly all actives have a fitted effect of over 60% in size
Tb PFK inh-2: T. brucei PFK enzyme inhibition, hit validation; shares compounds with Tb PFK inh-1; purified T. brucei PFK, ADP-Glo luminescence, 45 min; Potency, µM (titrated, usually from 57.5 µM), without a hit: at the top dose activity change, negative = inhibition, actives largely listed as inhibitors; 1,100 tested, 41% active; AID 504637;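 note: potency is the fitted concentration of half-maximal effect; plate controls were full PFK enzyme control for no effect and no enzyme control for full effect; nearly all actives have a fitted effect of over 60% in size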
Starred values were filed as active, the others as inactive. Shown are actives, neighbours in structure and some others; about 1.5% of the full set was active somewhere. Unless noted, calls come from the whole dose curve; as a rule, active = well fitted curve in the direction sought with a large enough effect; inconclusive = small, poorly fitted or top-dose-only effect, or another doubt; inactive = no such curve, though single readings can be large; an effect the other way counts as inactive or inconclusive.

`Nc1cccc2ccccc12` gave TDP1 inh 18.3%.
Screening NS(=O)(=O)c1ccc(NC(=S)N2CCN(c3cccc(Cl)c3)CC2)cc1 returned WRN helicase inh -5.8%, PI5P4Ka inh 6.5, Tb PGK inh -9.3%, Tb PFK inh-1 inconclusive, TDP1 inh 2.7%, FEN1 inhibitor -9.0%, Tb PFK KinaseGlo 10.7µM* and Tb PFK inh-2 15.1µM*.
For CCOC(=O)N1CCN(c2ccc(Cl)c(Cl)c2)CC1 the results were WRN helicase inh 5.9%, Tb PGK inh inactive, Tb PFK inh-1 inconclusive, TDP1 inh 0.0% and FEN1 inhibitor -1.4%.
For CC(=O)OC1CC[C@@]2(C)C(=CC[C@H]3[C@@H]4CC[C@H](C(C)=O)[C@@]4(C)CC[C@@H]32)C1 (some centres undefined) the results were TDP1 inh 25.9%.
`O=C(CCC(=O)N1CCN(c2cccc(Cl)c2)CC1)N1CCN(c2ccccc2)CC1` gave WRN helicase inh -7.4%, PI5P4Ka inh 7.8, Tb PGK inh inactive, Tb PFK inh-1 inconclusive, TDP1 inh 5.1%, FEN1 inhibitor -8.6%, Tb PFK KinaseGlo inconclusive and Tb PFK inh-2 inconclusive.
For O=C(O)c1ccc(Cl)nc1 the results were WRN helicase inh -1.8%, PI5P4Ka inh -3.7, Tb PGK inh -8.8%, Tb PFK inh-1 8.5%, TDP1 inh 0.0% and FEN1 inhibitor -5.1%.
`O=C(Nc1ccc(Cl)cc1C(=O)c1ccccc1)c1ccccc1` gave WRN helicase inh -27.7%, PI5P4Ka inh 2.2, Tb PGK inh -9.3%, Tb PFK inh-1 -4.8%, TDP1 inh 5.1% and FEN1 inhibitor -16.6%.
Screening S=C(NCc1ccco1)N1CCN(c2cccc(Cl)c2)CC1 returned WRN helicase inh -8.5%, PI5P4Ka inh 5.5, Tb PGK inh 1.3%, Tb PFK inh-1 inconclusive, TDP1 inh 8.1%, FEN1 inhibitor -23.3%, Tb PFK KinaseGlo 23.9µM* and Tb PFK inh-2 inconclusive.
`O=C1OC(=O)C2C3CCC(O3)C12` (centres undefined) gave Tb PFK inh-1 -7.5% and TDP1 inh inconclusive.
For CCCCOCCOP(=O)(OCCOCCCC)OCCOCCCC the results were TDP1 inh 10.4%.
Screening O=C(O)c1ccc(Cl)c(S(=O)(=O)Nc2ccc3cn[nH]c3c2)c1 returned WRN helicase inh -14.1%, PI5P4Ka inh -20.6, Tb PGK inh -16.8%, Tb PFK inh-1 inconclusive, FEN1 inhibitor -12.1%, Tb PFK KinaseGlo 9.4% and Tb PFK inh-2 0.9%.
COC(=O)C1=C(c2ccc(S(C)(=O)=O)cc2)C[C@@H]2CC[C@H]1N2C(=O)NCc1ccco1 was read as WRN helicase inh -5.3%, PI5P4Ka inh 9.5, Tb PGK inh -3.7% and FEN1 inhibitor -4.6%.
Screening O=C(CCC(=O)N1CCN(c2cccc(Cl)c2)CC1)c1cccs1 returned WRN helicase inh -6.0%, PI5P4Ka inh -20.2, Tb PGK inh -10.1%, Tb PFK inh-1 inconclusive, TDP1 inh -9.5%, FEN1 inhibitor 2.9%, Tb PFK KinaseGlo inconclusive and Tb PFK inh-2 inconclusive.
Screening COc1cccc(OP(=O)(Nc2ccccc2)Oc2cccc(OC)c2)c1 returned WRN helicase inh -6.7%, PI5P4Ka inh 12.9, Tb PGK inh -2.4%, Tb PFK inh-1 -1.2% and FEN1 inhibitor -23.7%.
O=C(O)/C=C\C(=O)Nc1ccc(N2CCN(c3ccc(Cl)c(Cl)c3)CC2)cc1 was read as WRN helicase inh -6.2%, PI5P4Ka inh -8.5, Tb PGK inh -22.3%, Tb PFK inh-1 inconclusive, TDP1 inh 6.0%, FEN1 inhibitor -11.4%, Tb PFK KinaseGlo 5.36µM* and Tb PFK inh-2 10.7µM*.
Screening O=C(Nc1cccc(C(=O)N2CCN(c3cccc(Cl)c3)CC2)c1)c1ccccc1 returned WRN helicase inh 4.1%, PI5P4Ka inh -7.9, Tb PFK inh-1 inconclusive, TDP1 inh 11.0%, FEN1 inhibitor 1.3%, Tb PFK KinaseGlo inconclusive and Tb PFK inh-2 inconclusive.
`CC1N(P(=O)(c2ccccc2)c2ccccc2)CC(O)(c2ccccc2)CC12CC2` (centres undefined) gave TDP1 inh 8.1%.
CCOC(=O)C1C(C=C(C)C)C1(C)C (centres undefined) was read as TDP1 inh 8.1%.
`O=C(CSc1ccccn1)N1CCN(c2cccc(Cl)c2)CC1` gave WRN helicase inh -3.2%, PI5P4Ka inh -8.7, Tb PGK inh 10.6%, Tb PFK inh-1 inconclusive, TDP1 inh 0.0%, FEN1 inhibitor 5.7%, Tb PFK KinaseGlo inconclusive and Tb PFK inh-2 inconclusive.
O=C(Cc1ccccc1)N1CCN(Cc2ccccc2Cl)CC1 was read as WRN helicase inh -0.6%, PI5P4Ka inh -3.3, Tb PGK inh -5.6%, Tb PFK inh-1 -0.9% and FEN1 inhibitor -8.6%.
For Cc1c(C(=O)Nc2nc(-c3ccccn3)cs2)oc2ccccc12 the results were WRN helicase inh -7.8%, PI5P4Ka inh -59.0*, Tb PGK inh -0.4%, Tb PFK inh-1 inconclusive, TDP1 inh -2.2%, FEN1 inhibitor -27.5%, Tb PFK KinaseGlo 19µM* and Tb PFK inh-2 30.1µM*.
Screening c1nc[n]([Sn]([CH]2CCCCC2)([CH]2CCCCC2)[CH]2CCCCC2)n1 returned TDP1 inh 4.3%.
`CC1OC(=O)C(C(C)C)NC(=O)C(C(C)C)OC(=O)C(C(C)C)NC(=O)C(C)OC(=O)C(C(C)C)NC(=O)C(C(C)C)OC(=O)C(C(C)C)NC(=O)C(C)OC(=O)C(C(C)C)NC(=O)C(C(C)C)OC(=O)C(C(C)C)NC1=O` (centres undefined) gave TDP1 inh 1.2%.
`CC(=O)c1ccc(NC(=O)N2CCN(c3cccc(Cl)c3)CC2)cc1` gave WRN helicase inh -5.7%, Tb PGK inh -2.6%, Tb PFK inh-1 21.3µM*, TDP1 inh -1.1%, FEN1 inhibitor -17.9%, Tb PFK KinaseGlo 21.3µM* and Tb PFK inh-2 inconclusive.
For O=C1CC(=O)N(c2cccc(Cl)c2)C(=O)N1 the results were WRN helicase inh -17.3%, Tb PFK inh-1 8.8%, TDP1 inh 2.3% and FEN1 inhibitor 2.2%.
Screening O=C(Nc1ccc(Cl)cc1)N1CC1 returned WRN helicase inh 3.0%, PI5P4Ka inh -3.3, Tb PGK inh 3.2% and FEN1 inhibitor -17.6%.

Screening data deposited in PubChem by National Center for Advancing Translational Sciences (NCATS).
